Compound activity: PubChem BioAssay, National Center for Advancing Translational Sciences (NCATS)
Shown are actives, neighbours in structure and some others; about 19% of the full set was active somewhere.
IL1B secr inh: inflammasome signaling inhibition, IL-1 beta readout; THP-1 LPS/ATP IL-1B secretion, AlphaLISA, 16 h; active compounds read low; activity change, % at 57.5 µM; 360,000 tested, 4.7% active; in the data active = activity change below about -50%; inconclusive = mostly about -30% to -49%
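Secreted IL-1B measured by AlphaLISA bead assay after 16 h compound exposure of THP-1 cells; compounds (final up to 57.5 uM) added 1 h before LPS (250 ng/mL) and ATP (1.25 mM) stimulation; lower signal means less secretion.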
HT1080 IDH1KD tx: kills HT-1080 cells with IDH1 knockdown | Potency, µM (series often up to 46.1 µM), hits mostly cytotoxic | HT-1080 IDH1 knockdown viability, ATP luminescence, 48 h | AID 686971 | 360,000 tested, 2% active
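HT-1080-IDH1KD cells (IDH1 knocked down), 750/well in RPMI with 5% FBS, treated with compound 48 h at 37 degrees C. Viability by CellTiter-Glo luminescence, normalised to DMSO and no-cell wells; concentration-response curves classed.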
HT1080-NT tox: kills 2HG-producing HT-1080-NT fibrosarcoma cells; 360,000 tested, 1.6% active; HT-1080-NT fibrosarcoma viability, CellTiter-Glo ATP luminescence, 48 h; AID 686970; Potency, µM (series often up to 46.1 µM), usual class: cytotoxic;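 note: NT is the 2HG producing partner of a matched IDH1 knockdown line; nearly all actives have a fitted effect of over 55% in size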
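Luminescent CellTiter-Glo readout after 48 hours of compound exposure at 37 degrees C defined viability of HT-1080-NT cells. Activity was normalized to DMSO wells and cell-free media wells; concentration-response curves were fitted and assigned curve classes.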
DT40 TDP1 no CPT: qHTS for Inhibitors of human tyrosyl-DNA phosphodiesterase 1 (TDP1): qHTS in cells in absence of CPT | 420,000 tested, 15% active | DT40 Tdp1-/- hTDP1 cells, no CPT, ATP luminescence, 48 h | Potency, µM (series often up to 46.2 µM), usual class: inhibitors; note: nearly all actives have a fitted effect of over 55% in size
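Seeded 400 DT40-hTDP1 cells/well (vehicle DMSO, no 20 nM CPT); pinned compounds; ≥48 hr at 37 °C; CellTiter-Glo luminescence as viability measure.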
TDP1 cell CPT: DT40-hTDP1 cell growth loss with CPT; chicken DT40 Tdp1-/-;hTDP1 cells + 20 nM CPT, ATP luminescence, 48 h; Potency, µM (titrated, usually from 46.2 µM), hits mostly inhibitors; 420,000 tested, 12% active; AID 686979; note: nearly all actives have a fitted effect of over 55% in size
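Chicken DT40 Tdp1-/- cells stably complemented with human TDP1 were seeded at 400 cells/well in medium containing 20 nM camptothecin, exposed to pin-transferred compounds, and grown at 37 °C for at least 48 hr. Viability was read as ATP luminescence.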
Each line names hits and unclear results; the compound was inactive in the other large screens. Unless noted, calls come from the whole dose curve; as a rule, active = well fitted curve in the direction sought with a large enough effect; inconclusive = small, poorly fitted or top-dose-only effect, or another doubt; inactive = no such curve, though single readings can be large; an effect the other way counts as inactive or inconclusive.

Cc1ccc(F)c(NC(=O)Nc2ccc3snnc3c2)c1	DT40 TDP1 no CPT 21µM, TDP1 cell CPT 21µM (no result: IL1B secr inh, HT1080 IDH1KD tx, HT1080-NT tox)
CC(=O)Nc1ccc(NC(=O)c2ccc(Cl)c(S(=O)(=O)N3CCc4ccccc43)c2)cc1	DT40 TDP1 no CPT 4.6µM, TDP1 cell CPT inconclusive
O=C(NN=Cc1c(O)ccc2ccccc12)c1ccc2c(c1)OCO2	HT1080 IDH1KD tx 5.17µM, HT1080-NT tox 5.8µM, DT40 TDP1 no CPT 2.59µM, TDP1 cell CPT 5.8µM
CCN(CC)CCC(c1cc(OC)c(OC)c(OC)c1)c1c(OC)cc(OC)c2ccc(=O)oc12 (centres undefined)	DT40 TDP1 no CPT inconclusive, TDP1 cell CPT inconclusive
COc1ccc(-c2csc(C(NC(C)=O)c3cccc(F)c3)n2)cc1 (centres undefined)	DT40 TDP1 no CPT 16µM, TDP1 cell CPT inconclusive
CCOc1ccc(OCCCCOc2ccccc2C(C)=O)cc1	DT40 TDP1 no CPT inconclusive, TDP1 cell CPT inconclusive
CC(=O)Nc1ccc(NC(=O)C(NC(=O)C2CCC(C)CC2)C(C)C)cc1 (centres undefined)	none (no result: IL1B secr inh, HT1080 IDH1KD tx, HT1080-NT tox)
FC(F)(F)c1nnc2c(Sc3ccc(Cl)cc3)nc3ccccc3n12	IL1B secr inh -52.0, HT1080-NT tox inconclusive, DT40 TDP1 no CPT 1.84µM, TDP1 cell CPT 2.59µM
CCOC(=O)C1(Cc2ccccc2)CCN(Cc2ccc3c(c2)OCCO3)CC1	none
CC1(C(=O)Nc2ccc3c(c2)OCCO3)CSCC(=O)N1CC(F)(F)F (centres undefined)	none
CCn1cc2nc(SCc3ccccc3)n(Cc3ccc(C)cc3)c(=O)c2n1	DT40 TDP1 no CPT 10µM, TDP1 cell CPT 16µM (no result: IL1B secr inh, HT1080 IDH1KD tx, HT1080-NT tox)
O=C(CNC(=O)c1ccccc1)c1ccccc1	HT1080-NT tox inconclusive
CCN(CC)CCOC(=O)c1ccc(NC(=O)c2cc3cccc(OC)c3oc2=O)cc1	DT40 TDP1 no CPT inconclusive, TDP1 cell CPT 21µM (no result: IL1B secr inh, HT1080 IDH1KD tx, HT1080-NT tox)
O=C1CSC(c2cccc([N+](=O)[O-])c2)N1CCc1ccccc1 (centres undefined)	none
COc1cc(C2C(C(=O)c3ccc(C)o3)=C(O)C(=O)N2c2cc(C)on2)ccc1OCc1ccccc1 (centres undefined)	DT40 TDP1 no CPT 29.1µM, TDP1 cell CPT inconclusive
O=CN/C=C/c1cccc(O)c1	none
O=C1CSC2(C(=O)N3CCCc4cccc2c43)N1c1cccc(C(F)(F)F)c1 (centres undefined)	DT40 TDP1 no CPT inconclusive, TDP1 cell CPT 21µM
Cc1ccc(Sc2c(C(=O)Nc3ccc(F)cc3F)c(C(F)(F)F)nn2C)cc1	DT40 TDP1 no CPT inconclusive, TDP1 cell CPT 18µM
COc1ccc(CCNC(=O)C(=O)NCc2ccc(Cl)cc2)cc1OC	none
Cc1c(C(=O)NC2CCCc3ccccc32)cccc1[N+](=O)[O-] (centres undefined)	DT40 TDP1 no CPT 13µM, TDP1 cell CPT inconclusive
O=C(Nc1nc(-c2ccc3c(c2)OCCO3)cs1)C1CC(=O)N(c2ccc3c(c2)OCCO3)C1 (centres undefined)	DT40 TDP1 no CPT inconclusive, TDP1 cell CPT 11µM (no result: IL1B secr inh, HT1080 IDH1KD tx, HT1080-NT tox)
COc1cccc(CNC(=O)Cn2c(=O)n3nc(-c4cccc(F)c4)nc3c3ccccc32)c1	none (no result: IL1B secr inh, HT1080 IDH1KD tx, HT1080-NT tox)
O=C(CSc1nc2ccccc2c(=O)n1-c1ccccc1)c1c[nH]c2ccccc12	DT40 TDP1 no CPT 6.51µM, TDP1 cell CPT 6.51µM
